Sampled rows, rich in hits. Any-hit rate of the full collection: about 18%.
Six1-Eya2 blk: blocks human Six1 binding to Eya2. AlphaScreen GST-Six1/His-Eya2 binding, biochemical; stronger effect = lower value. activity change, % (concentration not given with the values). 0.56% of 360,000 active. AID 651725; in the data active means activity change below about -65%; inconclusive means mostly about -30% to -63%
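Six1/Eya2 binding was read as AlphaScreen signal after compounds were pinned into GST-Six1 plus His-tagged Eya2 (5X stock 250/500 nM) in pH 8.0 Tris/NaCl/TCEP buffer, beads added, then incubated 1 h, 37 C, dark.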
CtBP-E1A inh: blocks the CtBP interaction with E1A | 0.49% of 340,000 active | AlphaScreen GST-E1A/His-CtBP binding, 1536-well; stronger effect = lower value | activity change, % (test concentration not listed); in the data active means activity change below about -65%; inconclusive means mostly about -30% to -63%
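Steps: dispense buffer (Tris pH 8.0, NaCl 300 mM, TCEP 1 mM, BSA, Tween 20); add 5X protein mix (GST-E1A, His-CtBP, 125 nM each); pin 23 nL compound; 2 h at 37 °C, dark; add 5X beads (50 ug/mL); 1 h; read.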
TDP1 cell noCPT: qHTS for Inhibitors of human tyrosyl-DNA phosphodiesterase 1 (TDP1): qHTS in cells in absence of CPT; DT40 Tdp1-/- hTDP1 cells, no CPT, ATP luminescence, 48 h; Potency, µM (top dose mostly 46.2 µM), most hits filed as inhibitors; 15% of 420,000 active; AID 686978, 2013; further: nearly all actives have a fitted effect of over 55% in size
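Luminescent ATP content (CellTiter-Glo) served as the growth readout. Knockout chicken DT40 cells expressing human TDP1 were exposed to compounds without camptothecin for a minimum 48 hr at 37 °C.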
IL-1B inflam inh: inhibitors of inflammasome signaling (IL-1 beta secretion); AID 743279; THP-1 LPS/ATP IL-1B secretion, AlphaLISA, 16 h; stronger effect = lower value; activity change, % at 57.5 µM; 4.7% of 360,000 active; in the data active means activity change below about -50%; inconclusive means mostly about -30% to -49%
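Secreted IL-1B measured by AlphaLISA bead assay after 16 h compound exposure of THP-1 cells; compounds (final up to 57.5 uM) added 1 h before LPS (250 ng/mL) and ATP (1.25 mM) stimulation; lower signal means less secretion.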
TDP1 cell CPT: DT40-hTDP1 cell growth loss with CPT | chicken DT40 Tdp1-/-;hTDP1 cells + 20 nM CPT, ATP luminescence, 48 h | Potency, µM (doses to about 46.2 µM), hits mostly inhibitors | 12% of 420,000 active | AID 686979; further: nearly all actives have a fitted effect of over 55% in size
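Cell growth measured by CellTiter-Glo luminescence after a minimum 48 h, 37 C compound exposure with 20 nM CPT in Tdp1-knockout DT40 cells stably expressing hTDP1, seeded 400/well; qHTS titration format.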
TDP1 block: blocks human tyrosyl-DNA phosphodiesterase 1; Potency, µM (doses to about 130 µM), most hits filed as inhibitors; 0.28% of 350,000 active; recombinant TDP1, AlphaScreen DNA substrate cleavage; further: nearly all actives have a fitted effect of over 40% in size
Target sequence (Q9NUW8 whole entry, looked up): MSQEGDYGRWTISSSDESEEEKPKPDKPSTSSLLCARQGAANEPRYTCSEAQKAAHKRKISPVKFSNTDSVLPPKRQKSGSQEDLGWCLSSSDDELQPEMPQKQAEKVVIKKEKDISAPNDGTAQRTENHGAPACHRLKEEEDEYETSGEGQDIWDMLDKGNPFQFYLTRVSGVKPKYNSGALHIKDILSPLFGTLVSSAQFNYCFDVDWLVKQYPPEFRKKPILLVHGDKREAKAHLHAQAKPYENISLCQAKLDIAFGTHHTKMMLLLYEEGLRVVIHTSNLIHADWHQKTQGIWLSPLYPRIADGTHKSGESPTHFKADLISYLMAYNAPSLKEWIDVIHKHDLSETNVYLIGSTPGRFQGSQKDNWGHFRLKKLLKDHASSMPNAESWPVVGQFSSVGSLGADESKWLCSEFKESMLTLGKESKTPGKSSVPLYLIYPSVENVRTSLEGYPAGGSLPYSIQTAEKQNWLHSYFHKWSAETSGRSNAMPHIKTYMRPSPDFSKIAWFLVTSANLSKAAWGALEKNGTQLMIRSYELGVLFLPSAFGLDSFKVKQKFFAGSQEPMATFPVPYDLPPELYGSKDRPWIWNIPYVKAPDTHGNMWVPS
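Recombinant E. coli-expressed Tdp1 (1 nM) preincubated with compound 15 min at RT, then 5'-biotin/3'-phosphotyrosine-FITC DNA substrate (15 nM) added for 5 min. AlphaScreen beads (10 ug/ml) added, 10 min RT; tyrosine-FITC cleavage read as signal loss.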
Numbers stand for hits; – = inactive; ? = inconclusive; · = no result shown; [ ] = remark or other dose. Unless noted, the call rests on the fitted dose curve; in most records, active means well fitted curve in the direction sought with a large enough effect; inconclusive means small, poorly fitted or top-dose-only effect, or another doubt; inactive means no such curve, though single readings can be large; an effect the other way counts as inactive or inconclusive.

SMILES | Six1-Eya2 blk | CtBP-E1A inh | TDP1 cell noCPT | IL-1B inflam inh | TDP1 cell CPT | TDP1 block
O=C(CNc1ccccc1Cl)Nc1cc(S(=O)(=O)N2CCOCC2)ccc1Cl | – | · | ? | – | – | –
Cc1cccc(NC(=S)N2CCN(c3ccccc3)CC2)c1 | – | – | – | – | – | –
Cc1[nH]c2ccccc2c1C(=O)CSc1ccccn1 | – | – | ? | – | – | –
CC(=O)Nc1ccc(C(=O)CCl)cc1 | – | – | 2.1µM | -104 | 1.5µM | –
Cc1cc(Br)ccc1NC(=O)CN1C(=O)C2C3CC(c4ccccc4)C(C3)C2C1=O (stereo not drawn) | – | – | 16.4µM | ? | ? | –
Nc1ccc(C2(c3ccc(N)cc3)C(=O)Nc3ccccc32)cc1 | – | – | – | – | – | –
COc1ccccc1N1CCN(Cc2nc(-c3ccc(F)cc3)oc2C)CC1 | – | · | 18.4µM | – | ? | –
COCCNC(=O)c1cccc2c1C(=O)c1ccc(N3CCOCC3)cc1S2(=O)=O | – | – | – | – | ? | –
COc1ccc(-n2c(/C=C/c3cccc4ccccc34)nc3ccccc3c2=O)cc1OC | · | · | 15µM | · | ? | –
CCCC[n+]1ccn(C2=C([O-])c3ccccc3C(=O)/C2=N\S(=O)(=O)c2ccc(Cl)cc2)c1 | – | – | 9.2µM | – | 8.2µM | –
CCCCNCc1cc(Br)c(OCc2cccs2)c(OC)c1 | – | – | ? | – | ? | –
COC(=O)C(CCSC)NS(=O)(=O)c1ccc(Cl)cc1 (stereo not drawn) | – | · | – | – | – | –
Cc1nc2ccccc2c2nc3ccccc3n12 | ? | – | 20.6µM | – | ? | –
CCOc1ccc(S(=O)(=O)NCCc2sc3nc(-c4ccc(F)cc4)nn3c2C)cc1 | · | · | 15µM | · | ? | –
Cc1[nH]c2ccccc2c1C(=O)CN(C)c1ccccc1 | · | · | ? | · | – | ·
Cn1cnnc1SCC(=O)N1N=C(c2ccc(Cl)cc2)CC1c1ccco1 (stereo not drawn) | – | – | – | – | ? | –
Cc1ccc(OCc2cc(C(=O)N3CCN(C4CCCCC4)CC3)no2)cc1C | – | – | ? | – | 16µM | –
CCN1CCN(c2ccc(S(=O)(=O)N3CCCCC3)cc2NC(=O)/C=C/c2ccc(Cl)cc2)CC1 | – | – | ? | -93 | ? | ·
CC(C)(C)n1nnnc1C(c1ccccc1)N1CCN(c2c(Cl)cncc2Cl)CC1 (stereo not drawn) | – | – | 16µM | – | ? | ·
COc1cc([N+](=O)[O-])cc(/C=N/NC(=O)c2cncc(Br)c2)c1O | -93 | -90 | 18µM | – | 4.6µM | –
C[C@H]1CN=C(Nc2ccccc2)N1CCc1ccccc1 | – | – | – | – | – | –
Cc1cc(C)cc(OCCSc2nc3ccc(NC(=O)COc4ccccc4)cc3s2)c1 | · | · | ? | · | ? | –
Cc1c(C)n(CCc2ccccc2)c2ncnc(NCCO)c12 | – | · | ? | – | ? | ·
COC(c1ccc2c(c1)CN(C(=O)Cn1nc(C)c3ccccc3c1=O)CCO2)C1CCCCC1 (stereo not drawn) | · | · | – | · | –[9.04 µM] | ·
Cc1ccc(Cl)cc1N1CCN(C(=O)c2c(C)oc3ncnc(N4CCCCC4)c23)CC1 | · | · | 6.5µM | · | 9.2µM | –
SMILES | Six1-Eya2 blk | CtBP-E1A inh | TDP1 cell noCPT | IL-1B inflam inh | TDP1 cell CPT | TDP1 block
CC(=O)Nc1ccc(CN2CCC2(C)C(=O)NC2CCN(Cc3ccccc3)CC2)cc1 (stereo not drawn) | – | – | – | – | – | ·
O=C(c1ccco1)N1CCCC(Nc2ccc3c(c2)OCCO3)C1 (stereo not drawn) | – | – | – | – | – | –
CCOc1ccc2c(c1)NC(c1cccs1)=NC(c1ccc(F)cc1)=N2 | · | · | ? | · | 23.1µM | –
O=C(N/N=C/c1c(O)n(Cc2ccco2)c(=O)[nH]c1=O)c1ccccc1 | -86 | -85 | – | – | – | ·
C=CCNC(=S)N/N=C/c1cn(-c2ccccc2)nc1-c1ccc(OC)cc1 | – | – | 9.2µM | – | – | –
COc1ccc(CC(N)c2csc(NC(=O)c3ccc(OC)cc3)n2)cc1 (stereo not drawn) | – | ? | 21µM | ? | 16µM | ·
O=C(Cn1c(=O)c2cccn2c2cccnc21)NCc1cccc(F)c1 | · | · | – | · | – | –
CCOC(=O)CC1=C(C(=O)OCC)C(c2cccnc2)C(C#N)=C(N)O1 (stereo not drawn) | – | – | – | – | – | –
Cc1ccc(C)c(N2CCN(C(=O)c3cc(S(=O)(=O)N4CCC(C)CC4)cn3C)CC2)c1 | · | · | ? | · | 16µM | –
O=C(N/N=C/c1ccc(O)cc1)NC12CC3CC(CC(C3)C1)C2 | – | – | – | -73.7 | – | ·
O=C(NC(=S)NCCc1ccccc1)c1ccco1 | – | – | ? | – | ? | –
Cc1cccc(Cc2c(C)nc3nc(SCc4cccc(F)c4)nn3c2C)c1 | · | · | ? | · | 21µM | –
CN(C)S(=O)(=O)c1cccc(N=C2SCCN2Cc2ccccc2)c1 | – | – | 21µM | – | ? | ·
O=[N+]([O-])c1cc(S(=O)(=O)NC2=NCCCCC2)ccc1NCC1CCCCC1 | – | – | ? | – | 16.4µM | –
Clc1cccc(N/N=C(\Cc2nc3ccccc3[nH]2)c2ccccc2)c1 | – | – | ? | -104 | ? | –
Cc1cc2nc(C3CCCCC3)c(Cc3ccccc3)n2c(C)c1Br | – | – | 23µM | – | ? | ·
Cc1ccc(C(=O)NC(N(C)C)C(Cl)(Cl)Cl)cc1 (stereo not drawn) | – | · | – | – | – | –
COC(=O)C1=C(C)N(Cc2ccc3c(c2)OCO3)C(=O)C1 | – | – | – | – | – | –
CN(C)c1ccc(/C=N/NC(=O)c2ccc3nc[nH]c3c2)cc1 | – | – | – | · | – | –
CCc1cccc(-n2c(=O)c3cccnc3n2CC(=O)NCc2ccc(C)cc2)c1 | · | · | ? | · | ? | –

From PubChem
